ELG1 DNA repair: qHTS screen for small molecules that inhibit ELG1-dependent DNA repair in human embryonic kidney (HEK293T) cells expressing luciferase-tagged ELG1; HEK293T ELG1-luciferase reporter, luminescence, 16 h; DNA damage induced by 5-fluorouridine; Potency, µM (series often up to 46.1 µM), without a hit: at the highest dose activity change, negative = inhibition, actives largely listed as inhibitors; actives 2.3% (n = 330,000); AID 504467, 2011; also: potency is read from the fitted curve at half-maximal effect; nearly all actives have a fitted effect of over 55% in size
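Overnight (16 hr) co-exposure of 2,000 cells/well to 5-fluorouridine and compound at 37 °C preceded detection. Luciferase was quantified via ONE-Glo luminescence; loss of signal denotes inhibition.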
HT1080-NT tox: qHTS for induction of synthetic lethality in tumor cells producing 2HG: qHTS for the HT-1080-NT fibrosarcoma cell line | HT-1080-NT fibrosarcoma viability, CellTiter-Glo ATP luminescence, 48 h | Potency, µM (doses to about 46.1 µM), without a hit: at the highest dose activity, negative = less viability, usual class: cytotoxic | actives 1.6% (n = 360,000);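 also: NT is the 2HG producing partner of a matched IDH1 knockdown line; potency is read from the fitted curve at half-maximal effect; 0% = DMSO-treated cells and -100% = media-only wells without cells; nearly all actives have a fitted effect of over 55% in size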
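Compounds were tested in concentration-response format on HT-1080-NT cells for 48 hours at 37 degrees C. Cell viability came from CellTiter-Glo luminescence; curves were classified by r2, response magnitude and activity.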
TDP1 cell noCPT: qHTS for Inhibitors of human tyrosyl-DNA phosphodiesterase 1 (TDP1): qHTS in cells in absence of CPT; Potency, µM (titrated, usually from 46.2 µM), for the others: at the highest dose activity change, negative = growth inhibition, usual class: inhibitors; AID 686978, 2013; actives 15% (n = 420,000); DT40 Tdp1-/- hTDP1 cells, no CPT, ATP luminescence, 48 h; also: potency is read from the fitted curve at half-maximal effect; nearly all actives have a fitted effect of over 55% in size
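A cellular qHTS used chicken DT40 cells lacking endogenous Tdp1 but carrying stably transfected human TDP1. Compounds were applied without camptothecin, and cell growth kinetics were judged by ATP-dependent luminescence after ≥48 hr.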
HT1080 IDH1KD tx: qHTS for induction of synthetic lethality in tumor cells producing 2HG: qHTS for the HT-1080-IDH1KD cell line | Potency, µM (highest dose often 46.1 µM), for inactives: at the highest dose activity, negative = toxicity, hits mostly cytotoxic | HT-1080 IDH1 knockdown viability, ATP luminescence, 48 h | AID 686971, 2013 | actives 2% (n = 360,000);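 also: potency is read from the fitted curve at half-maximal effect; 0% = DMSO wells and -100% = cell-free medium wells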
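In this qHTS, HT-1080 cells depleted of IDH1 are exposed for 48 h at 37 °C to compound titrations. Toxicity is scored from CellTiter-Glo luminescence, with DMSO as full viability and medium alone as none.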
IL1B secr inh: qHTS for Inhibitors of Inflammasome Signaling: IL-1-beta AlphaLISA Primary Screen; THP-1 LPS/ATP IL-1B secretion, AlphaLISA, 16 h; hits give low values; activity change, % at 57.5 µM; actives 4.7% (n = 360,000); in the data active = activity change below about -50%; inconclusive = mostly about -30% to -49%
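THP-1 cells pretreated 1 hr with compounds (up to 57.5 uM final), then stimulated with LPS (250 ng/mL final) plus ATP (1.25 mM final); secreted IL-1B measured by AlphaLISA after 16 hr, decreased signal indicating inhibition.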
DT40 TDP1 CPT: qHTS for Inhibitors of human tyrosyl-DNA phosphodiesterase 1 (TDP1): qHTS in cells in presence of CPT; chicken DT40 Tdp1-/-;hTDP1 cells + 20 nM CPT, ATP luminescence, 48 h; Potency, µM (doses to about 46.2 µM), inactives show top-dose activity change, negative = growth inhibition, most hits filed as inhibitors; actives 12% (n = 420,000); also: potency is read from the fitted curve at half-maximal effect; nearly all actives have a fitted effect of over 55% in size
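Chicken DT40 Tdp1-/- cells complemented with human TDP1, 400 cells/well, exposed to compounds plus 20 nM camptothecin for at least 48 h at 37 C; viability read as ATP content by CellTiter-Glo luminescence.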
Starred values were filed as active, the others as inactive; ? = inconclusive; . = not tested or not shown. This is a sample that favours compounds with a hit; in the whole collection about 19% have one here. Unless noted, calls follow the shape of the dose curve; as a rule, active = well fitted curve in the direction sought with a large enough effect; inconclusive = small, poorly fitted or top-dose-only effect, or another doubt; inactive = no such curve, though single readings can be large; an effect the other way counts as inactive or inconclusive. Unless noted, % is scaled to controls: 0 for no effect and ±100 for the full control effect.

SMILES	ELG1 DNA repair	HT1080-NT tox	TDP1 cell noCPT	HT1080 IDH1KD tx	IL1B secr inh	DT40 TDP1 CPT
O=C1C=C(NCc2ccccc2)CCC1	5.7%	7.7%	8.6%	1.4%	0.1	-4.1%
CCCCOc1ccc(N2C(=O)C(C)CNC2=S)cc1 (centres undefined)	.	11.1%	6.5%	3.6%	42.0	10.5%
Cc1cc(/C=N/NC(=O)c2cccs2)c(C)n1-c1cnccn1	?	3.9%	5.9%	-1.4%	0.0	11.2%
OCC1OC(n2cnc3c(NCCc4ccccc4)ncnc32)C(O)C1O (centres undefined)	.	2.06µM*	-10.8%	?	-11.4	5.6%
CN(C)CCN(C(=O)c1ccccc1Cl)c1nc2c(Cl)cccc2s1	-3.2%	-4.8%	?	0.0%	-68.7*	?
CC1CCN(C(=O)COC(=O)c2ccccc2NCCO)CC1	.	-3.1%	-23.1%	-1.8%	3.6	-5.3%
CC(=O)N1c2ccc(S(=O)(=O)NCC3CCC(C(=O)NCCC(C)C)CC3)cc2CC1C (centres undefined)	.	.	16.4µM*	.	.	14.6µM*
CCCn1c(C(C)NC(C)=O)nc2ccccc21 (centres undefined)	0.9%	-1.4%	-28.5%	4.9%	45.5	?
COc1ccc(CNC(=O)C2CCN(c3nc4ccccc4[nH]3)CC2)c(OC)c1	.	.	?	.	.	18.4µM*
CC(C)CC(C(=O)NCC1CCN(Cc2ccc(F)cc2)CC1)N1Cc2ccccc2C1=O (centres undefined)	.	.	20.6µM*	.	.	23.1µM*
CCOC(=O)c1cnc2ccc(Cl)cc2c1NCCN(C)C	0.5%	-0.9%	?	3.2%	0.0	-3.0%
COc1ccc(NC(=O)Cn2c(=O)n(-c3ccc(OC)cc3)c(=O)c3ccc(C(=O)NCc4ccc(C)cc4)cc32)cc1	.	.	-1.8%	.	.	?
O=C(NCCc1ccccc1)c1nnc(Cc2cccc(F)c2)o1	.	.	-23.0%	.	.	-12.5%
COc1ccccc1CNC(=O)CCc1c(C)nn(-c2ccc(N3CCOCC3)nn2)c1C	.	.	-10.5%	.	.	-17.5%
CC1=Nc2ccccc2/C1=C/c1c(C)[nH]c2ccccc12	.	?	16.4µM*	?	-71.9*	?
OC(c1ccc(F)c(F)c1)c1nc(-c2ccc(F)c(Cl)c2)cs1 (centres undefined)	.	-25.1%	-28.8%	?	-11.9	?
COc1ccccc1S(=O)(=O)N(C)C[C@H]1Oc2cc(Br)ccc2S(=O)(=O)N([C@@H](C)CO)C[C@H]1C	.	-11.0%	16.4µM*	-2.7%	-14.4	29.1µM*
COc1ccccc1/C=C/C(=O)Nc1ccc2c(c1)CCC2	?	-2.8%	11.6µM*	-2.3%	?	-27.4%
CCCCOc1ccc(C(=O)NCCc2csc3nc(-c4ccccc4F)nn23)cc1	.	.	?	.	.	25.9µM*

Screening data deposited in PubChem BioAssay by National Center for Advancing Translational Sciences (NCATS).
